uPA surface inh: blocks generation of uPA at the cell surface | 330,000 compounds, 0.31% hits | Potency, µM (series often up to 38.3 µM), usual class: inhibitors | cell surface uPA generation assay, qHTS; active means well fitted inhibition curve with a large enough effect; inconclusive means small, poorly fitted or top-dose-only effect; inactive means no such curve, though single readings can be large or run the other way; tested in mouse RAW 264.7 cells; further: nearly all actives have a fitted effect of over 55% in size
CtBP-E1A inh: inhibitors of CtBP/E1A interaction; AlphaScreen GST-E1A/His-CtBP binding, 1536-well; hits give low values; activity change, % (test concentration not listed); 340,000 compounds, 0.49% hits; AID 651724
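In 5 uL wells, 23 nL compound meets equimolar GST-E1A and His-CtBP (5X stock 125 nM each) for 2 h, 37 °C. Beads (5X, 50 ug/mL) then 1 h, 37 °C, dark.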
MBNL1 CUG block: MBNL1-poly(CUG) RNA binding inhibition; Q9NR56; TR-FRET MBNL1-His/biotin-(CUG)12 binding, 665/545 ratio; Potency, µM (top dose mostly 57.5 µM), hits mostly inhibitors; 280,000 compounds, 0.036% hits; active means well fitted inhibition curve with a large enough effect in the signal ratio, with a control signal flat, not every such curve was filed as active; inconclusive means small, poorly fitted or top-dose-only effect, or effect the other way, or a change in a side signal; inactive means no such curve, though single readings can be large or run the other way; the % refers to the signal ratio
Target sequence (Q9NR56 whole entry, looked up): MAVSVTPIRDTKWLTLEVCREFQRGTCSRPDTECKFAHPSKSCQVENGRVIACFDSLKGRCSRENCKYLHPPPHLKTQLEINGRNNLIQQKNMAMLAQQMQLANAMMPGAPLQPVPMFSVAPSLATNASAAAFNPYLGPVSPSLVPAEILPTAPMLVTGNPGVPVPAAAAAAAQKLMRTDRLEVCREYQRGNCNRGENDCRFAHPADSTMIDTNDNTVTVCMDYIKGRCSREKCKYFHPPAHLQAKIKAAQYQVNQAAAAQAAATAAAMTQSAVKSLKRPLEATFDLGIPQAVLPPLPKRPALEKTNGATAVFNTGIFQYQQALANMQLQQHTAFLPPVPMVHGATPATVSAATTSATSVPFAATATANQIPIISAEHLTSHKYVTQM
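Compound titration spanned 92 nM–58 uM against the MBNL1-His/biotin-(CUG)12 complex. After 60 min at room temperature with 5 nM streptavidin-XL665 and 0.055 ng/ul terbium anti-His, ratiometric 665/545 nm emission (Ex 340 nm) normalized to controls.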
Six1-Eya2 inh: inhibitors of human Six1/Eya2 interaction | 360,000 compounds, 0.56% hits | AlphaScreen GST-Six1/His-Eya2 binding, biochemical; hits give low values | Q15475+O00167 | activity change, % (test concentration not listed) | AID 651725
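Compounds are tested against tagged Six1 and Eya2 proteins bridged by glutathione donor and nickel acceptor beads; after a one-hour incubation at 37 °C without light, AlphaScreen emission is recorded.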
Mito fusion act: mitochondrial division inhibition or fusion activation; 320,000 compounds, 0.23% hits; S. cerevisiae fusion-defective mutant growth rescue, CellTiterGlo 48 h; Potency, µM (titrated, usually from 46.1 µM), hits mostly activators; AID 485298; active means well fitted activation curve with a large enough effect; inconclusive means small, poorly fitted or top-dose-only effect; inactive means no such curve, though single readings can be large or run the other way; further: nearly all actives have a fitted effect of over 45% in size
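Temperature-sensitive fusion-defective S. cerevisiae (e.g. fzo1-1, mgm1-5) were grown with compound in YPEG medium (3% ethanol, 3% glycerol) for 48 hours at 37C. Growth rescue was measured as viability by CellTiterGlo luminescence after 10 minutes at ambient.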
Numbers stand for hits; n = inactive; u = inconclusive; x = not tested or not shown; ! = repeats disagree; [ ] = dose if it differs, or a comment. A selection: hits, their analogues and other compounds. The true share with any hit is near 1.1%. Unless noted, no stated cut-off is given here; in the data, active means activity change below about -65%; inconclusive means mostly about -30% to -63%; inactive means weaker than that.

SMILES	uPA surface inh	CtBP-E1A inh	MBNL1 CUG block	Six1-Eya2 inh	Mito fusion act
O=C1Cc2ccccc2Sc2ccc(O)cc21	n	n	n	n	14.1µM
COc1ccc(OC)c(/C=N/NC(=O)c2[nH]ncc2Br)c1	n	n	x	n	n
CC(=O)Nc1cc(-c2cccnc2)cn2c(-c3ccc(F)cc3)cnc12	x	n	x	n	x
Cc1ccc(NS(=O)(=O)c2cc3c4c(cccc4c2)C(=O)NC3=O)cc1	n	n	n	n	n
Cc1ccc(NCc2ccc(O)c3ncccc23)cc1	n	-78.4	n	-72.2	n
Cc1ccc(/C=C2\S/C(=N/S(=O)(=O)c3cccs3)NC2=O)cc1	n	x	n	-67	n
Cc1cccc(CSc2cccc3cccnc23)c1	n	-92.5	n	-90.3	n
Cc1n[nH]c(=O)nc1N/N=C/c1ccco1	n	u	u	-68.0	n
CCOc1ccc(NS(=O)(=O)c2cc(NC(=O)c3cccc(C)c3)ccc2Cl)cc1	u	n	n	n	22.4µM
COc1cc2ccccc2cc1C(=O)Nc1ccc(Cc2ccncc2)cc1	n	n	n	n	u
O=C1NC(Cc2ccccc2)c2nc3ccc(F)cc3c(=O)n2-c2cc3ccccc3cc21 (stereo not given)	x	n	x	n	x
Cc1c(NC(=S)N/N=C\c2ccccc2O)c(=O)n(-c2ccccc2)n1C	n	n	n	-90	n
COc1ccc(CCNC(=O)Cn2nc(C)c3c(C)n(-c4ccc(C)cc4)nc3c2=O)c(OC)c1	x	x	x	x	n
CCOC(=O)C(NC(=O)c1cccnc1)(Nc1cccc(C)n1)C(F)(F)F (stereo not given)	n	n	n	n	n
O=C1c2c(-c3ccc(Br)cc3)noc2CCN1Cc1cn(-c2ccccc2)nn1	x	n	x	n	x
O=C(N/N=C/c1ccc(Cl)cc1Cl)c1ccncc1	n	x	u	n	n
COc1ccc(C)cc1NC(=O)CSc1ccc(-c2ccccn2)nn1	n	-85	n	-83	n
Cc1ccccc1/C=C/C1=NCCN1	4µM	n	x	n	u
CCOC(=O)N1CCN(c2nc3ccccc3n3cnnc23)CC1	n	n	n	n	25µM
O=C(Nc1ccc2c(c1)OCCO2)C(C1CC1)n1c(=O)c(-c2cc3ccccc3[nH]2)nc2ccccc21 (stereo not given)	x	n	x	n	x
Cc1nn(-c2ccccc2)c(C)c1C(=O)OCC(=O)Nc1ccccc1F	10µM	n	x	n	n
CN(C)c1cc2c(c(N(C)C)c1)C(=O)c1ccccc1C2=O	n	-81	u	-81	n
CN1CCN(C2=C(NS(=O)(=O)c3ccccc3)C(=O)c3ccccc3C2=O)CC1	n	n	u	n	n
Cc1ccc(C(=O)O[C@H](C(=O)O)[C@@H](OC(=O)c2ccc(C)cc2)C(=O)O)cc1 (tested in a mixture with another compound)	x	x	x	x	n
Cc1ccc(N=Nc2c(O)[nH]c3ccc(F)cc23)cc1	n	n	x	n	n
SMILES	uPA surface inh	CtBP-E1A inh	MBNL1 CUG block	Six1-Eya2 inh	Mito fusion act
Cc1cccc(CNc2ncnc3ccc(-c4ccc5c(ccn5C)c4)cc23)c1	x	x	x	x	n
CC(C)(C)c1ccc(C(=O)N2CCC(NC(=O)c3ccccc3)CC2)cc1	n	n	n	n	35µM
O=[N+]([O-])c1ccc2c(OCc3nnc(-c4ccccc4Br)o3)ncnc2c1	n	-85	x	-70	n
CCOc1ccc(C2=Nn3c(nnc3-c3ccco3)SC2)cc1	n	n	n	u	n
O=C(Nc1ccc2ccccc2c1)c1ccc2[nH]c(=O)c(=O)[nH]c2c1	n	-85	n	u	n
COC(=O)[C@@]12C[C@@H](CC(=O)NCCc3ccccc3OC)C(=O)N(CCc3ccc(OC)c(OC)c3)C1=CCC(C)(C)C2	x	n	x	n	x
Cc1ccc(C(=O)Nc2ccc(N3CCN(C)CC3)cc2)cc1	n	n	n	n	n
C/C(=N\Nc1ccc(Cl)c(C(=O)O)c1)c1ccccn1	n	n	n	n	n
Oc1oc(-c2ccccc2)nc1C=Nc1cccc2ccccc12	n	n	n	n	11µM
COc1cc(-c2noc(C)c2/C=C/c2cccc([N+](=O)[O-])c2)cc(OC)c1OC	0.11µM	x	n	n	n
Cc1nc2c(ccc3nc(NC(=O)Cc4ccccc4)sc32)s1	u	n	n	n	11.2µM
CCOC(=O)c1ccccc1NC(=O)CSc1ccc(-c2ccccn2)nn1	u	-86	n	-84	n
COc1cc(N=C2C(=O)N3CCCc4cccc2c43)cc(OC)c1	n	-76.4	n	n	n
C=CCn1c2ccccc2c(=O)c2cc(C#CC3(O)CCCCC3)ccc21	u	n	u	n	n
O=C1c2ccccc2N2C(=O)c3ccccc3C2N1O (stereo not given)	n	n	n	n	n
Nc1ncnc2c1nc(Br)n2C1OC2COP(=O)(O)O[C@@H]2C1O (stereo not given in full)	x	x	x	x	n
COc1ccc(CC(=O)N/N=C/C=C/c2ccc3c(c2)OCO3)cc1OC	n	n	x	-69	n
CCOC(=O)Nc1ccc2nc(Sc3ccc(Cl)cc3)sc2c1	1.58µM	x	n	n	n
COc1cc2nc(=S)n(CCCN3CCOCC3)c(N)c2cc1OC	n	-88	n	-85	n
O=C(NCC1CC1)c1ccc2c3n(nc2c1)-c1ccccc1CO3	1.41µM	n	u	n	n
O=[N+]([O-])c1ccc(Oc2cccc3cccnc23)c([N+](=O)[O-])c1	n	-78.6	u	u	n
COC(=O)N1C(=O)[C@@](c2ccccc2)(C2CCCC2)N1C(=O)OC	7.1µM	n	n	n	n
CCCCCCN(C(=O)CCl)c1ccccc1	2.5µM	x	n	n	n
O=c1[nH]nc(N=Nc2c(O)[nH]c3ccc(F)cc23)c(=O)[nH]1	n	-70.8	x	-80.5	x
COC(=O)NCc1ccc(Cl)c(Cl)c1	n	n	n	n	n
SMILES	uPA surface inh	CtBP-E1A inh	MBNL1 CUG block	Six1-Eya2 inh	Mito fusion act
CCC12CN3CC(CC)(CN(C1)C3c1c[nH]c3ccccc13)C2=O (stereo not given)	x	x	x	x	n
C[C@@H](N)C1CCC(C(=O)Nc2ccncc2)CC1 (stereo not given in full)	x	x	x	x	n
Cc1ccc(NCc2ccc(O)c3ncccc23)cc1C	n	-79.6	n	-69.5	n
O=C(NC1(C(F)(F)F)C(=O)Nc2c1c(=O)[nH]c(=O)n2CCc1ccccc1)c1ccc(Cl)cc1 (stereo not given)	x	x	x	x	n
O=C(NCCCn1ccnc1)c1sc2cc([N+](=O)[O-])ccc2c1Cl	x	n	x	n	x
COc1cc(C(=O)NCC(=O)N2CCN(S(=O)(=O)c3cc(C)ccc3C)CC2)cc(OC)c1OC	2.24µM	n	n	n	n

Compound activity: PubChem, National Center for Advancing Translational Sciences (NCATS)
